Screening results (PubChem BioAssay)
This is a sample that favours compounds with a hit; in the whole collection about 18% have one here.
TDP1 cell CPT = growth inhibition of DT40 Tdp1-/-;hTDP1 cells with camptothecin (screen for TDP1 inhibitors). Potency, µM (series often up to 46.2 µM), without a hit: at the top dose activity change, negative = growth inhibition, actives largely listed as inhibitors. actives 12% (n = 420,000). chicken DT40 Tdp1-/-;hTDP1 cells + 20 nM CPT, ATP luminescence, 48 h; also: potency is read from the fitted curve at half-maximal effect; % is scaled to controls: 0 for no effect and ±100 for the full control effect; nearly all actives have a fitted effect of over 55% in size
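Chicken DT40 Tdp1-/- cells stably complemented with human TDP1 were seeded at 400 cells/well in medium containing 20 nM camptothecin, exposed to pin-transferred compounds, and grown at 37 °C for at least 48 hr. Viability was read as ATP luminescence.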
HepG2 tox = kills HepG2 cells in TGF-b inhibitor counter-screen | AID 588856 | actives 0.76% (n = 410,000) | Potency, µM (highest dose often 46.1 µM), for inactives: at the top dose activity change, negative = cytotoxicity, actives largely listed as cytotoxic | HepG2 CAGA-GFP viability, ATP luminescence, 18 h; also: potency is read from the fitted curve at half-maximal effect
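CellTiter-Glo luminescence gave cytotoxicity after 18 hours at 37 degrees C. The cells were HepG2 CAGA-GFP in 1% FBS DMEM, stimulated with 500 pg/mL TGF-beta after compound addition. %Activity was normalised to no-cell wells (complete cell-killing) and DMSO (no toxicity), and curves were fitted and classified.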
TGFb SMAD3 inh = blocks TGF-b signaling | HepG2 CAGA-GFP TGF-b/SMAD3 reporter, GFP fluorescence, 18 h; TGF-beta stimulated, 500 pg/mL final | Potency, µM (doses to about 46.1 µM), without a hit: at the top dose activity, negative = inhibition, actives largely listed as inhibitors | actives 1.2% (n = 410,000); also: potency is read from the fitted curve at half-maximal effect; % is scaled to controls: 0 for no effect and ±100 for the full control effect; nearly all actives have a fitted effect of over 65% in size
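Inhibition of TGF-beta-driven CAGA-GFP reporter expression in HEPG2 cells is measured by cellular GFP fluorescence after 18 h stimulation with 500 pg/mL recombinant TGF-beta in 1% FBS medium at 37 degrees C.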
IL1B secr inh = inflammasome signaling inhibition, IL-1 beta readout; THP-1 LPS/ATP IL-1B secretion, AlphaLISA, 16 h; hits give low values; activity change, % at 57.5 µM; actives 4.7% (n = 360,000); AID 743279; in the data active = activity change below about -50%; inconclusive = mostly about -30% to -49%; also: % is scaled to controls: 0 for no effect and ±100 for the full control effect
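Secreted IL-1B measured by AlphaLISA bead assay after 16 h compound exposure of THP-1 cells; compounds (final up to 57.5 uM) added 1 h before LPS (250 ng/mL) and ATP (1.25 mM) stimulation; lower signal means less secretion.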
TDP1 block = inhibitors of human tyrosyl-DNA phosphodiesterase TDP1; recombinant TDP1, AlphaScreen DNA substrate cleavage; Potency, µM (series often up to 130 µM), without a hit: at the highest dose activity change, negative = inhibition, actives largely listed as inhibitors; actives 0.28% (n = 350,000); AID 485290; also: potency is read from the fitted curve at half-maximal effect; % is scaled to controls: 0 for no effect and ±100 for the full control effect; nearly all actives have a fitted effect of over 40% in size
Target sequence (Q9NUW8 whole entry, looked up): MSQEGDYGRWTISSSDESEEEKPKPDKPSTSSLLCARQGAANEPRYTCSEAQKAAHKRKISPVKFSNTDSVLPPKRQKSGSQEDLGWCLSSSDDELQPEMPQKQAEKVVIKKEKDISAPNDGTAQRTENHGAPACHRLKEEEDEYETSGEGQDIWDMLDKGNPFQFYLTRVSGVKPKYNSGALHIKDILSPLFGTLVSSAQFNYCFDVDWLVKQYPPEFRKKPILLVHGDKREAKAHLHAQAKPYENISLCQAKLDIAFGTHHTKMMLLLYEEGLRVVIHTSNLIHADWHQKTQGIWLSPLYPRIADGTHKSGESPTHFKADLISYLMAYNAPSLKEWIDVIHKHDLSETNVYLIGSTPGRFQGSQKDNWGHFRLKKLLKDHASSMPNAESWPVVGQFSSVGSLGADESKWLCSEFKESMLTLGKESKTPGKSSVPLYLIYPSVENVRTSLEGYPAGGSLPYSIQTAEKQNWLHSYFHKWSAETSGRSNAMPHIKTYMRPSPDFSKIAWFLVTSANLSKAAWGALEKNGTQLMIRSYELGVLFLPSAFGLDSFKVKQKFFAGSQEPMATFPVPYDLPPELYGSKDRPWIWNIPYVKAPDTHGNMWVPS
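Signal: AlphaScreen proximity between streptavidin donor and anti-FITC acceptor beads on intact substrate. Reaction: Tdp1 1 nM, substrate 15 nM final, 5 min RT after 15 min compound preincubation.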
DT40 TDP1 no CPT = qHTS for Inhibitors of human tyrosyl-DNA phosphodiesterase 1 (TDP1): qHTS in cells in absence of CPT | DT40 Tdp1-/- hTDP1 cells, no CPT, ATP luminescence, 48 h | Potency, µM (titrated, usually from 46.2 µM), without a hit: at the top dose activity change, negative = growth inhibition, most hits filed as inhibitors | actives 15% (n = 420,000) | AID 686978, 2013; also: potency is read from the fitted curve at half-maximal effect; % is scaled to controls: 0 for no effect and ±100 for the full control effect; nearly all actives have a fitted effect of over 55% in size
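Seeded 400 DT40-hTDP1 cells/well (vehicle DMSO, no 20 nM CPT); pinned compounds; ≥48 hr at 37 °C; CellTiter-Glo luminescence as viability measure.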
The depositor's hits bear a star; i = inactive; ? = inconclusive; / = not tested or not shown; [ ] = dose if it differs, or a comment. Unless noted, calls follow the shape of the dose curve; as a rule, active = well fitted curve in the direction sought with a large enough effect; inconclusive = small, poorly fitted or top-dose-only effect, or another doubt; inactive = no such curve, though single readings can be large; an effect the other way counts as inactive or inconclusive.

SMILES	TDP1 cell CPT	HepG2 tox	TGFb SMAD3 inh	IL1B secr inh	TDP1 block	DT40 TDP1 no CPT
O=C(CCCCN1CCCCC1)c1ccc2c(c1)Cc1ccccc1-2	?	-19%	-5%	-5	1%	21µM*
CC(=O)Cc1cc(O)c2ccccc2c1OC(=O)c1ccccc1	?	20µM*	?	27	4%	15µM*
Cn1nc(CC(=O)NCc2ccc(F)cc2)c2ccccc2c1=O	13µM*	-19%	-13%	39	4%	18µM*
CCc1ccc(NC(=O)CSc2nc(-c3cccc(OC)c3)nc3c2Cc2c(CO)cnc(C)c2O3)cc1	6.5µM*	-24%	?	/	5%	7.3µM*
COc1cc(/C=N/NC(=O)c2ccoc2C)cc(OC)c1OC	?	-10%	1%	-3	/	13µM*
COC(=O)CCNCCSc1nnc(-c2ccco2)n1Cc1ccccc1	12µM*	15%	-4%	0	/	8.2µM*
CCN(CCCNC(=O)c1cc2c(=O)n(C)c3ccccc3c2s1)c1ccccc1	?	-13%	-11%	/	-2%	15µM*
COc1ccc(Cl)cc1NC(=O)CN(C)CC(=O)Nc1c(C)n(C)n(-c2ccccc2)c1=O	?	-1%	8%	-23	2%	?
CCOC(=O)c1c(NC(=O)c2ccc(C)cc2)sc2c1CCCCC2	10%	3%	1%	/	0%[2.28 µM]	5%
O=C(NNS(=O)(=O)c1ccc(F)cc1F)C1Cc2c(ccc3ccccc23)O1 (configuration not stated)	18µM*	-24%	0%	39	8%	18µM*
FC(F)(F)c1ccc(C2[C@H]3CN(Cc4cccnc4)[C@H](c4ccccc4)C34CC2(c2ccccc2)C4)cc1 (some centres not stated)	18µM*	-16%	-25%	9	10%	?
O=C(CCCn1ncn2c(cc3occc32)c1=O)N1CCc2ccccc2C1	-8%	6%	19%	-14	-2%[56.1 µM]	-13%
C/C(=N/NC(=O)CNC(=O)c1ccccc1F)c1ccc2c(c1)CCCC2	?	3%	11%	13	4%	?
COCCCNC(=O)c1cc2c(=O)n3cccc(C)c3nc2n(C(C)C)c1=N	-17%	-9%	2%	-69*	10%	?
CC(Oc1ccc(Cl)cc1Cl)C(=O)Nc1ccc(O)cc1 (configuration not stated)	-23%	-16%	-3%	-66*	0%	?
N#CC1=C(SCC(=O)NC23CC4CC(CC(C4)C2)C3)NC(=O)C(C#N)C12CCCCC2 (configuration not stated)	18µM*	-26%	11µM*	?	5%	23µM*
COc1ccccc1NS(=O)(=O)c1cc(NC(=O)c2sccc2C)ccc1N1CCCC1	?	22%	-2%	-14	2%	?
CCOc1ccc(CNc2ccc3c(c2)ncn3C(C)(C)C)cc1	?	-42%	?	2	/	21µM*
CCCCCc1ccnc(CC(=O)c2ccc(OC)cc2)c1	8.2µM*	6%	0%	-19	/	8.2µM*
N/C(=N/OC(=O)c1cccc([N+](=O)[O-])c1)c1cccc([N+](=O)[O-])c1	-23%	-7%	5%	-11	0%	-27%
CC1CCCCC1NC(=O)c1cc2c(=O)n3ccccc3nc2n1C (configuration not stated)	23µM*	-15%	0%	18	-4%	16µM*
CC1Cc2ccccc2N1C(=O)CN(C)CC(=O)Nc1cccc(F)c1 (configuration not stated)	?	-2%	-4%	-5	1%	?
CN1C(=O)[C@@](O)(c2cn(C)c3ccccc23)c2ccccc21	-6%	/	/	20	/	-8%
Cn1c(O)c(N=NC(=O)c2cccc(S(=O)(=O)N3CCCCC3)c2)c2ccccc21	16µM*	-16%	?	-22	8%	?
O=C(CCl)N1c2ccccc2Oc2ccc3ccccc3c21	5.2µM*	-93%	?	?	/	1.5µM*
SMILES	TDP1 cell CPT	HepG2 tox	TGFb SMAD3 inh	IL1B secr inh	TDP1 block	DT40 TDP1 no CPT
COc1ccc(-c2cc3nc(C)c(CCC(=O)N4CCN(c5ccccn5)CC4)c(C)n3n2)c(OC)c1	?	-1%	-2%	-28	3%	16µM*
CCOC(=O)C1CCCN(CC(=O)/C=C2/N(C)c3ccccc3C2(C)C)C1 (configuration not stated)	?	-31%	9%	-9	0%	13µM*
COc1ccc(S(=O)(=O)Nc2cccc(-c3ccc(N4CCCCCC4)nn3)c2)cc1OC	?	-4%	?	-8	4%	?
CCc1nc2c(OCc3ccc(F)c(F)c3)cccn2c1N(C)C(=O)C1CC1	21µM*	-50%	?	10	/	?
CC(C)Cc1ccc(S(=O)(=O)N2CCOCC2)cc1	-19%	-14%	-19%	22	0%	-15%
COc1cccc(C(=O)NCCc2csc3nc(-c4ccccc4F)nn23)c1OC	26µM*	-22%	-8%	/	1%	15µM*
COc1ccc(/C=C/c2cc(C(=O)O)c3ccccc3n2)cc1	10µM*	-20%	5%	17	-1%	15µM*
CCc1nn(CC(=O)Nc2ccc(C)cc2C)c(=O)c2cc3sccc3n12	-16%	1%	-1%	/	6%	?
Nc1nnnn1/N=C/c1cccc(Oc2ccccc2)c1	-4%	1%	0%	3	10%	-4%
O=C(CSc1nc2c([nH]c3ccccc32)c(=O)n1-c1ccccc1)c1ccc(Cl)cc1	?	-2%	-8%	/	-7%	?
CCCCC(=O)Nc1nc(C)c(-c2csc(Nc3cc(Cl)ccc3OC)n2)s1	?	-16%	-6%	-11	0%	?
CC(C)n1c(CNC(=O)c2ccccc2F)nnc1SCC(=O)NC1CCCCC1	13%	9%	0%	16	/	-7%
CC(=O)Nc1ccc(NC(=O)C2(C)CC2(Cl)Cl)cc1 (configuration not stated)	?	16%	?	-3	5%	18µM*
Cc1ccc(C2C3=C(CC(C)(C)CC3=O)N=C3c4ccccc4C(=O)C32)cc1 (configuration not stated)	?	-40%	?	-53*	8%	18µM*
COc1ccccc1C(=O)Nc1ccnn1C1CCN(Cc2cnn(C)c2C)CC1	-6%	4%	-15%	i	0%	-8%
